PubChem BioAssay AID1159580 (chemical genetic matrix, 2015)
Screen size: about 5,500 compounds; about 2,000 (36%) were called active. Roughly 18% stayed inconclusive and do not appear here. Rule as the data show it: active = normalized growth mostly below about 0.91 (no sharp cut-off); inconclusive = no clear call, values can overlap the other calls; inactive = mostly above about 0.92. This is one part of the list.

Test: chemical genetic growth profiling, strain panel (AID 1159580);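 also: tested at 20 µM; growth read once vehicle control cultures reached saturation at 30 °C; 1 = growth at the plate median or of vehicle wells; lower values mean less growth of the strain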
Conditions: growth OD

Measured: normalized growth

CCCCCC(C)N (configuration not stated)
inactive: S. cerevisiae deletion strains, locus YJR075W, strain HOC1, stronger effect = lower value 1.02 | S. cerevisiae deletion strains, locus YKL009W, strain mrt4, stronger effect = lower value 0.946 | S. cerevisiae deletion strains, locus YKL068W, stronger effect = lower value 1 | S. cerevisiae deletion strains, locus YKL085W, strain MDH1 (second series), stronger effect = lower value 1.05 | S. cerevisiae deletion strains, locus YKL085W, strain MDH1, stronger effect = lower value 1.05 | S. cerevisiae deletion strains, locus YKL160W, strain elf1, stronger effect = lower value 1.03 | S. cerevisiae deletion strains, locus YKL190W, strain CNB1, stronger effect = lower value 1.02 | S. cerevisiae deletion strains, locus YKR001C, strain vps1, stronger effect = lower value 0.988 | S. cerevisiae deletion strains, locus YKR026C, strain gcn3, stronger effect = lower value 1.03 | S. cerevisiae deletion strains, locus YKR091W, strain srl3, stronger effect = lower value 1.02 | S. cerevisiae deletion strains, locus YLL001W, strain dnm1, stronger effect = lower value 1.03 | S. cerevisiae deletion strains, locus YLL026W, stronger effect = lower value 1.03 | S. cerevisiae deletion strains, locus YLL041C, strain sdh2, stronger effect = lower value 1.02 | S. cerevisiae deletion strains, locus YLR027C, strain aat2, stronger effect = lower value 1.03 | S. cerevisiae deletion strains, locus YLR039C, strain RIC1, stronger effect = lower value 1.04 | S. cerevisiae deletion strains, locus YLR058C, strain SHM2, stronger effect = lower value 1.02 | S. cerevisiae deletion strains, locus YLR102C, strain apc9, stronger effect = lower value 0.995 | S. cerevisiae deletion strains, locus YLR113W, strain HOG1, stronger effect = lower value 0.978 | S. cerevisiae deletion strains, locus YLR221C, strain rsa3, stronger effect = lower value 1.03 | S. cerevisiae deletion strains, locus YLR258W, strain gsy2, stronger effect = lower value 1.02 | S. cerevisiae deletion strains, locus YLR262C, strain YPT6 (second series), stronger effect = lower value 1.05 | S. cerevisiae deletion strains, locus YLR262C, strain YPT6, stronger effect = lower value 1.05 | S. cerevisiae deletion strains, locus YLR268W, strain sec22, stronger effect = lower value 0.972 | S. cerevisiae deletion strains, locus YLR320W, strain mms22, stronger effect = lower value 1.04 | S. cerevisiae deletion strains, locus YLR330W, strain CHS5, stronger effect = lower value 1.01 | S. cerevisiae deletion strains, locus YLR342W, strain FKS1 (second series), stronger effect = lower value 1.03 | S. cerevisiae deletion strains, locus YLR342W, strain FKS1, stronger effect = lower value 1.03 | S. cerevisiae deletion strains, locus YLR357W, strain rsc2, stronger effect = lower value 1.05 | S. cerevisiae deletion strains, locus YLR370C, strain arc18, stronger effect = lower value 1.04 | S. cerevisiae deletion strains, locus YLR371W, strain rom2, stronger effect = lower value 0.989 | S. cerevisiae deletion strains, locus YLR384C, strain iki3, stronger effect = lower value 1.02 | S. cerevisiae deletion strains, locus YLR418C, strain cdc73, stronger effect = lower value 0.994 | S. cerevisiae deletion strains, locus YML016C, strain PPZ1, stronger effect = lower value 1.01 | S. cerevisiae deletion strains, locus YML032C, strain rad52, stronger effect = lower value 0.986 | S. cerevisiae deletion strains, locus YML120C, strain ndi1, stronger effect = lower value 1.03 | S. cerevisiae deletion strains, locus YML124C, strain tub3, stronger effect = lower value 0.997 | S. cerevisiae deletion strains, locus YMR058W, strain fet3, stronger effect = lower value 1.02 | S. cerevisiae deletion strains, locus YMR078C, strain ctf18, stronger effect = lower value 0.98 | S. cerevisiae deletion strains, locus YMR125W, strain sto1, stronger effect = lower value 1.03 | S. cerevisiae deletion strains, locus YMR129W, stronger effect = lower value 1.02 | S. cerevisiae deletion strains, locus YMR205C, strain PFK2, stronger effect = lower value 1.05 | S. cerevisiae deletion strains, locus YMR223W, strain ubp8, stronger effect = lower value 1.02 | S. cerevisiae deletion strains, locus YMR231W, strain pep5, stronger effect = lower value 1.03 | S. cerevisiae deletion strains, locus YMR263W, strain SAP30, stronger effect = lower value 1.02 | S. cerevisiae deletion strains, locus YMR307W, strain GAS1, stronger effect = lower value 1.03 | S. cerevisiae deletion strains, locus YNL067W, strain RPL9B, stronger effect = lower value 1.01 | S. cerevisiae deletion strains, locus YNL071W, strain lat1, stronger effect = lower value 1.03 | S. cerevisiae deletion strains, locus YNL128W, strain TEP1, stronger effect = lower value 1.01 | S. cerevisiae deletion strains, locus YNL153C, strain GIM3, stronger effect = lower value 1.01 | S. cerevisiae deletion strains, locus YNL183C, strain NPR1, stronger effect = lower value 0.943 | S. cerevisiae deletion strains, locus YNL209W, strain ssb2, stronger effect = lower value 1.03 | S. cerevisiae deletion strains, locus YNL233W, strain BNI4, stronger effect = lower value 1.02 | S. cerevisiae deletion strains, locus YNL248C, strain rpa49, stronger effect = lower value 1.03 | S. cerevisiae deletion strains, locus YNL250W, strain rad50, stronger effect = lower value 0.994 | S. cerevisiae deletion strains, locus YNL271C, strain bni1, stronger effect = lower value 0.985 | S. cerevisiae deletion strains, locus YNL298W, strain CLA4, stronger effect = lower value 0.989 | S. cerevisiae deletion strains, locus YNL307C, strain MCK1, stronger effect = lower value 0.999 | S. cerevisiae deletion strains, locus YNL322C, strain KRE1 (second series), stronger effect = lower value 1.04 | S. cerevisiae deletion strains, locus YNL322C, strain KRE1, stronger effect = lower value 1.01 | S. cerevisiae deletion strains, locus YNR049C, strain mso1, stronger effect = lower value 1.03 | S. cerevisiae deletion strains, locus YNR052C, strain pop2, stronger effect = lower value 0.988 | S. cerevisiae deletion strains, locus YOL006C, strain TOP1, stronger effect = lower value 1.01 | S. cerevisiae deletion strains, locus YOL012C, strain htz1 1.25 | S. cerevisiae deletion strains, locus YOL147C, strain pex11, stronger effect = lower value 1 | S. cerevisiae deletion strains, locus YOR001W, strain rrp6, stronger effect = lower value 1 | S. cerevisiae deletion strains, locus YOR061W, strain CKA2, stronger effect = lower value 1.02 | S. cerevisiae deletion strains, locus YOR069W, strain VPS5, stronger effect = lower value 1.01 | S. cerevisiae deletion strains, locus YOR070C, strain gyp1, stronger effect = lower value 1.02 | S. cerevisiae deletion strains, locus YOR080W, strain dia2, stronger effect = lower value 1.04 | S. cerevisiae deletion strains, locus YOR083W, strain WHI5, stronger effect = lower value 1.02 | S. cerevisiae deletion strains, locus YOR106W, strain vam3, stronger effect = lower value 1.04 | S. cerevisiae deletion strains, locus YOR136W, strain idh2, stronger effect = lower value 0.988 | S. cerevisiae deletion strains, locus YOR144C, strain elg1, stronger effect = lower value 0.992 | S. cerevisiae deletion strains, locus YOR184W, strain ser1, stronger effect = lower value 0.982 | S. cerevisiae deletion strains, locus YOR231W, strain MKK1, stronger effect = lower value 0.997 | S. cerevisiae deletion strains, locus YOR265W, strain rbl2, stronger effect = lower value 1.02 | S. cerevisiae deletion strains, locus YOR270C, strain vph1, stronger effect = lower value 1.07 | S. cerevisiae deletion strains, locus YOR290C, strain snf2, stronger effect = lower value 1.02 | S. cerevisiae deletion strains, locus YOR316C, strain cot1, stronger effect = lower value 0.999 | S. cerevisiae deletion strains, locus YPL051W, strain arl3, stronger effect = lower value 1.01 | S. cerevisiae deletion strains, locus YPL055C, strain LGE1, stronger effect = lower value 1.03 | S. cerevisiae deletion strains, locus YPL078C, strain atp4, stronger effect = lower value 1.03 | S. cerevisiae deletion strains, locus YPL106C, strain sse1, stronger effect = lower value 1.03 | S. cerevisiae deletion strains, locus YPL240C, strain hsp82, stronger effect = lower value 1.03 | S. cerevisiae deletion strains, locus YPL241C, strain CIN2, stronger effect = lower value 1 | S. cerevisiae deletion strains, locus YPL256C, strain CLN2, stronger effect = lower value 0.992 | S. cerevisiae deletion strains, locus YPR119W, strain clb2, stronger effect = lower value 0.989 | S. cerevisiae deletion strains, locus YPR141C, strain kar3, stronger effect = lower value 0.99 | S. cerevisiae deletion strains, locus YPR163C, strain tif3, stronger effect = lower value 0.992 | S. cerevisiae deletion strains, locus YPR167C, strain met16, stronger effect = lower value 0.998 | S. cerevisiae deletion strains, strain wtn01, stronger effect = lower value 0.997 | S. cerevisiae strains, strain wild type, stronger effect = lower value 1.01
